PubChem BioAssay
Active and inactive are the calls of the source. Unless noted, no rule for the calls is given here.

What was measured:
[1] = anti-His antibody binders, primary screen, artefact control for SMM control protein annotation, biochemical, small-molecule microarray, 635 nm fluorescence (AID 1128); conditions: anti-His Alexa647 antibody binding, higher = more signal;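 also: score merges feature fluorescence with signal-to-noise for each printed compound spot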
[2] = test system: Human papillomavirus type 1a E7 protein (residues 1-88); test: HPV1a E7 small-molecule binders, primary screen, biochemical, small-molecule microarray, residues 1-88, 635 nm (AID 1129); conditions: small-molecule microarray binding, fluorescence 635 nm; higher = more signal
[3] = target: Focal adhesion kinase 1 (Homo sapiens) (UniProt Q05397); test: small-molecule microarray binders of FAK, primary screen, biochemical, 635/667 nm fluorescence, BSA, DTT (AID 1130); conditions: PTK2 binding, 635 nm fluorescence, higher = more signal;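 also: composite of spot emission at 667 nm and signal to noise over triplicate slides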
[4] = test system: Fibrinogen (Alexa647-labelled); test: fibrinogen binders on compound microarrays, profiling panel, artefact control for SMM control-protein annotation, biochemical, small-molecule microarray, 635/667 nm fluorescence (AID 1131); conditions: fibrinogen-A647 binding fluorescence, higher = more signal;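 also: z-score merges 667 nm fluorescence with per-spot signal-to-noise over triplicate slides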
[5] = target: Follistatin (Homo sapiens) (UniProt P19883); test: follistatin binders on small-molecule microarrays, primary screen, biochemical, small-molecule microarray, 635/667 nm fluorescence (AID 1132); conditions: FST binding, 635 nm fluorescence, higher = more signal
[6] = target: Fibroblast growth factor 2 (Homo sapiens) (UniProt P09038); test: FGF2 binders on small-molecule microarrays, primary screen, biochemical, small-molecule microarray, 635/667 nm fluorescence (AID 1133); conditions: small-molecule microarray binding, FGF2, fluorescence 635/667; higher = more signal
[7] = mitochondrial membrane potential change in A549 cells, profiling panel, cell-based, JC-1 fluorescence, basal, 24 h, 100 nL (AID 1138); conditions: higher = more signal;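 also: A549 lung adenocarcinoma cells under basal conditions with no added stimulus; test concentration not given here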
Lefty1 = Lefty1 binders on small-molecule microarrays, primary screen, biochemical, small-molecule microarray, 635/667 nm fluorescence (AID 1139); conditions: small-molecule microarray binding, fluorescence 635/667; higher = more signal
[8] = test system: wheat germ agglutinin (Triticum aestivum), Alexa647-labelled; test: wheat germ agglutinin binders on compound microarrays, profiling panel, artefact control for SMM control-protein annotation, biochemical, small-molecule microarray, 635/667 nm fluorescence (AID 1140); conditions: WGA-A647 binding, 635 nm fluorescence, higher = more signal;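 also: score merges 667 nm feature emission with signal to noise over triplicate slides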
[9] = target: Luciferin 4-monooxygenase (Photinus pyralis) (UniProt P08659); test: firefly luciferase enzyme inhibitors, primary screen, biochemical, luminescence, purified enzyme, 2006 set (AID 1141); conditions: SteadyGlo luminescence, 30 min, higher = more signal, called active from +8 up or from −8 down;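 also: cell-free assay with purified firefly luciferase at 100 ng per well in PBS; test concentration not given here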
[10] = test system: Wnt5a (protein binding on small-molecule microarray); test: Wnt5a binders on small-molecule microarray, primary screen, biophysical, 635/667 nm fluorescence (AID 1142); conditions: 635 nm fluorescence, higher = more signal;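 also: fluorescence read at 667 nm with signal to noise per printed feature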
[11] = cell viability in Huh7 cells, primary screen, cytotoxicity control for HCV replication inhibitor project, CellTiter-Glo luminescence, basal, 48 h (AID 1143); conditions: Huh7 HCV replicon, higher = more signal, called active from +8 up or from −8 down;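 also: Huh7 hepatoma cells carrying a hepatitis C replication reporter with no stimulus; test concentration not given here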
[12] = P. aeruginosa biofilm formation inhibitors, primary screen, PAO1 strain, BacTiter-Glo luminescence, LB-PBS (AID 1144); conditions: 12 h, higher = more signal
[13] = CREB reporter modulators without forskolin, primary screen, cell-based, PC12, CRE-LacZ reporter, unstimulated (AID 1145); conditions: no forskolin, luminescence, 4.5 h, higher = more signal, called active from +8 up or from −8 down
[14] = CREB reporter modulators under forskolin, primary screen, cell-based, PC12, CRE-LacZ reporter, forskolin-stimulated (AID 1146); conditions: luminescence, 4.5 h, higher = more signal, called active from +8 up or from −8 down;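 also: PC12 cells with 6xCRE LacZ reporter stimulated by forskolin 10 µM; beta-galactosidase reporter signal reflecting CREB driven transcription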
[15] = target: Streptavidin (Streptomyces avidinii) (UniProt P22629); test: streptavidin binders on small-molecule microarray, primary screen, artefact control for SMM compound annotation, biophysical, 635/667 nm fluorescence (AID 1147); conditions: streptavidin binding, higher = more signal;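 also: signal reflects streptavidin binding to arrayed compounds as a control protein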
[16] = small-molecule binders of probe aInhba, primary screen, biochemical, small-molecule microarray, 635/667 nm fluorescence (AID 1148); conditions: higher = more signal;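 also: score merges 667nm spot fluorescence with signal-to-noise for antibody binding to printed compounds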
Torsin-1A (Homo sapiens) [17] = target: Torsin-1A (Homo sapiens) (UniProt O14656); test: torsin A binders from cell lysate, primary screen, small-molecule microarray, wild-type, 635/667 nm (AID 1149); conditions: COS7 hTOR1A-WT lysate, 635 nm fluorescence, higher = more signal
Torsin-1A (Homo sapiens) [18] = target: Torsin-1A (Homo sapiens) (UniProt O14656); test: small-molecule binders of mutant TOR1A in lysate, primary screen, cell lysate, small-molecule microarray, COS7 lysate, 635/667 nm fluorescence (AID 1150); conditions: COS7 hTOR1A mutant lysate, 635 nm fluorescence, higher = more signal;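 also: score pools 667 nm emission and signal to noise measuring lysate protein binding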
[19] = test system: Sonic hedgehog protein (Shh); test: small-molecule binders of Shh protein, primary screen, biochemical, small-molecule microarray, 635/667 nm fluorescence (AID 1151); conditions: small-molecule microarray binding, 635 nm fluorescence; higher = more signal;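 also: Shh protein binding to compounds spotted on small-molecule microarray slides; score combines spot fluorescence intensity with signal-to-noise across triplicate slides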

Chain of Luciferin 4-monooxygenase (Photinus pyralis) (P08659 whole entry, looked up): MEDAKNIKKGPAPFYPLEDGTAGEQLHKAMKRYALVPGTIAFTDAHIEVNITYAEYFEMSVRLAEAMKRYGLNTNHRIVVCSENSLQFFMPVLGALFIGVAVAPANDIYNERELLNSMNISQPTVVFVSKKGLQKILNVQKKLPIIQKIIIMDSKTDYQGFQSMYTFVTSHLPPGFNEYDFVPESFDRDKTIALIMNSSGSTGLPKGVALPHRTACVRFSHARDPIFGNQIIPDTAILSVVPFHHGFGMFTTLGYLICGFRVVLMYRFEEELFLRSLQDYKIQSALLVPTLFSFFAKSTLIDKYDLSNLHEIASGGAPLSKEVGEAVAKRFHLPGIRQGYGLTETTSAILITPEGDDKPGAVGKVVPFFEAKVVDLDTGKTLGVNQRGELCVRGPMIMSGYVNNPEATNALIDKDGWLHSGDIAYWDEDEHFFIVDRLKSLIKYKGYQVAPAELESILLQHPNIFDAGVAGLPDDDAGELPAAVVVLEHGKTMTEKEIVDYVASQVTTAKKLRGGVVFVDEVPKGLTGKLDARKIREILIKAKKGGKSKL
Chain of Fibroblast growth factor 2 (Homo sapiens) (P09038 whole entry, looked up): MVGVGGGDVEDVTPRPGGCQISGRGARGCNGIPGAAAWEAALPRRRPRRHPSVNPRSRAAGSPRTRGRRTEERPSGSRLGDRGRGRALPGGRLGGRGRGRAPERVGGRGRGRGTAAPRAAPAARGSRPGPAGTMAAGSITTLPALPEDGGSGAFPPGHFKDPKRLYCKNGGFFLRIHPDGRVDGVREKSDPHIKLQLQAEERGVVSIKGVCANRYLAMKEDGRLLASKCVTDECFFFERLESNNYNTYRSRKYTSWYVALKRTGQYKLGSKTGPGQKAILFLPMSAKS
Chain of Focal adhesion kinase 1 (Homo sapiens) (Q05397 whole entry, looked up): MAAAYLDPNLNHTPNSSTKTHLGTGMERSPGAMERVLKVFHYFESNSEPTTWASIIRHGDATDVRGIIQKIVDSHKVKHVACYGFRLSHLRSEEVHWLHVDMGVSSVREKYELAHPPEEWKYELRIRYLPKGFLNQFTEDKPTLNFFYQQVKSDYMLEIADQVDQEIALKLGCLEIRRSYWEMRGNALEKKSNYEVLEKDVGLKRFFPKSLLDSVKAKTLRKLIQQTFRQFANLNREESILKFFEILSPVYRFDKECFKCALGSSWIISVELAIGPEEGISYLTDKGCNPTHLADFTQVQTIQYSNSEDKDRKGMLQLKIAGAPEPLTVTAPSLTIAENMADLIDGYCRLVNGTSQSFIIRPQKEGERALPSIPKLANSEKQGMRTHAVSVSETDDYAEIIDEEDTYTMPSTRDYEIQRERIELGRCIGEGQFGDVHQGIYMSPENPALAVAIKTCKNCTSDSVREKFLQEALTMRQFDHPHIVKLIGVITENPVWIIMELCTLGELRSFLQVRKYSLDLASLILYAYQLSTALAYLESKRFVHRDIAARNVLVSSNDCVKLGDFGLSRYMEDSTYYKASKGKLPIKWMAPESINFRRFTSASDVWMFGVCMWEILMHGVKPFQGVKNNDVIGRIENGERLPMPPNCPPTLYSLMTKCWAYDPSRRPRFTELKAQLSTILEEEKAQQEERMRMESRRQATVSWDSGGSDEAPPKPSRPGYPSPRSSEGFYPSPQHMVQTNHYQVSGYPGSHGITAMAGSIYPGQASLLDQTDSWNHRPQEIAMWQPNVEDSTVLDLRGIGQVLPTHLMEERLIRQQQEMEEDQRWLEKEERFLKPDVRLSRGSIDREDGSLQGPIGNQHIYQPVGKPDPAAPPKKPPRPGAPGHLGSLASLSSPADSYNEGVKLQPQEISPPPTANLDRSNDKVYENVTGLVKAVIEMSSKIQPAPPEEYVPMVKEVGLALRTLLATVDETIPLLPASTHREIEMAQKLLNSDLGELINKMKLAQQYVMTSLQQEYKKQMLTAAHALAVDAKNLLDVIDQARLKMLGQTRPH
Chain of Torsin-1A (Homo sapiens) (O14656 whole entry, looked up): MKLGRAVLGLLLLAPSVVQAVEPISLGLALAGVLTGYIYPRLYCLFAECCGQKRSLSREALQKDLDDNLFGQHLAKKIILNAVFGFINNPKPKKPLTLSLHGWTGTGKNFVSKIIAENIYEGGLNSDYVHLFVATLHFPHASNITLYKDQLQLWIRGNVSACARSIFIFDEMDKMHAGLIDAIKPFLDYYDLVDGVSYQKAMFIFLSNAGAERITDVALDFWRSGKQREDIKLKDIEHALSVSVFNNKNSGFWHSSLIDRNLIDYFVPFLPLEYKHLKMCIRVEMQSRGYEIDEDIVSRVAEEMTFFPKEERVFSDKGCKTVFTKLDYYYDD
Chain of Streptavidin (Streptomyces avidinii) (P22629 whole entry, looked up): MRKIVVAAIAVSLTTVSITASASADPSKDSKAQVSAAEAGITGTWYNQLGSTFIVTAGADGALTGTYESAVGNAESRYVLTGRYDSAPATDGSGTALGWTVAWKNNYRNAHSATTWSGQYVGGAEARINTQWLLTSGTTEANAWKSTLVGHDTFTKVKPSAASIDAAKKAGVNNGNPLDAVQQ
Chain of Follistatin (Homo sapiens) (P19883 whole entry, looked up): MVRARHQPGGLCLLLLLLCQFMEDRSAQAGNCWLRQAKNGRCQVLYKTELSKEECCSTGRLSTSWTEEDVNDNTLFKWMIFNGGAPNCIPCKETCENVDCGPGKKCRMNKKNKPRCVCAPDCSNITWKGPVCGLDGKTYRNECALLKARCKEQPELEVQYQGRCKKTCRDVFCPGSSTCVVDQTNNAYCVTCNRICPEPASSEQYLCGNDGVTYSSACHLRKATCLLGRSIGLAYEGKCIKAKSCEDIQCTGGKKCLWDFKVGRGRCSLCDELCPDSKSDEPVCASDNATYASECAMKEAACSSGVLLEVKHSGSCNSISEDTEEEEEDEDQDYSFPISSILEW

Compound	composite z-score [1]	composite z-score [2]	composite z-score [3]	composite z-score [4]	composite z-score [5]	composite z-score [6]	z-score [7]	composite z-score (Lefty1)	composite z-score [8]	z-score [9]	composite z-score [10]	z-score [11]	z-score [12]	z-score [13]	z-score [14]	composite z-score [15]	composite z-score [16]	composite z-score (Torsin-1A (Homo sapiens) [17])	composite z-score (Torsin-1A (Homo sapiens) [18])	composite z-score [19]
COCCOC(=O)N1C(=O)[C@@]2(c3cc(C#CC4(O)CCCCCC4)ccc31)[C@H](c1ccc(OCCO)cc1)N1[C@H](c3ccccc3)[C@H](c3ccccc3)OC(=O)[C@H]1[C@@H]2C(N)=O	1.43	1.15	0.528	0.892	1.38	1.55	-1.27	1.38	0.613	-0.608 (inactive)	0.437	-4.15 (inactive)	0.323 (inactive)	0.468 (inactive)	0.595 (inactive)	0.213	0.0804	0.974	0.861	1.33
COCCOC(=O)N1C(=O)[C@@]2(c3cc(C#CC4(O)CCCCCC4)ccc31)[C@H](c1ccc(OCCO)cc1)N1[C@H](c3ccccc3)[C@H](c3ccccc3)OC(=O)[C@H]1[C@@H]2C(=O)N1CCCCCCC1	0.459	1.21	0.175	0.95	1.39	1.47	-1.31	1.16	1.32	-1.34 (inactive)	0.539	-4.81 (inactive)	-0.227 (inactive)	0.212 (inactive)	-0.325 (inactive)	1.68	1.63	1.12	1.12	2
CC1CC/C=C\[C@H]2OC34C=CCN(c5ccc(Cl)cc5)C(=O)[C@H]3N(CCCO)C(=O)[C@]4(C)C2C(=O)O1 (stereo not given in full)	-0.567	-0.796	-0.444	-1.67	-0.6	-1.2	0.58	-0.157	-1.34	-0.0112 (inactive)	-0.785	-0.0438 (inactive)	1.63 (inactive)	0.988 (inactive)	0.22 (inactive)	-1.02	-0.253	-2.1	-0.989	0.424
COc1cc2c(cc1O)C(C1CC1)N(Cc1ccc([N+](=O)[O-])o1)CC2 (stereo not given)	0.852	1.12	0.325	0.577	0.361	-0.0629	-0.184	-0.546	1.06	-0.924 (inactive)	0.128	-0.148 (inactive)	0.741 (inactive)	0.0924 (inactive)	0.786 (inactive)	1.63	0.161	0.322	0.521	-0.575
[N-]=[N+]=NCc1ccccc1C[C@]1(C(=O)N2CCOCC2)N=C(c2ccc(OCCCO)cc2)O[C@H]1c1ccccc1CN=[N+]=[N-]	2.97	1.25	0.681	0.963	1.3	1.92	1.68	-0.232	1	-1.25 (inactive)	1.42	-3.43 (inactive)	-0.52 (inactive)	0.778 (inactive)	-1.32 (inactive)	1.24	1.28	0.3	0.863	-0.0561
COCCOC(=O)N1C(=O)[C@@]2(c3cc(C#CC4=CCCCC4)ccc31)[C@H](c1ccc(OCCO)cc1)N1[C@H](c3ccccc3)[C@H](c3ccccc3)OC(=O)[C@H]1[C@@H]2C(=O)N1CCCCCCC1	1.11	0.929	0.267	0.818	1.41	1.42	-0.744	1.21	0.743	-2.78 (inactive)	0.266	-4.59 (inactive)	-1.17 (inactive)	-0.698 (inactive)	-1.13 (inactive)	0.945	1.05	0.984	0.84	1.91
CN(C)C(=O)[C@@]1(CCS(=O)(=O)c2ccccc2)N=C(c2ccc(OCCCO)cc2)O[C@H]1c1ccccc1N=[N+]=[N-]	0.838	1.25	0.601	1	1.1	0.58	0.371	0.267	0.371	-11 (active)	1	-3.2 (inactive)	1.75 (inactive)	0.447 (inactive)	-1.37 (inactive)	1.82	0.0569	0.155	0.797	-0.337
COCCOC(=O)N1C(=O)[C@@]2(c3cc(C#CCC(C(=O)OC)C(=O)OC)ccc31)[C@H](c1ccc(OCCO)cc1)N1[C@H](c3ccccc3)[C@H](c3ccccc3)OC(=O)[C@H]1[C@@H]2C(=O)N1CCCCCCC1	1	1.21	0.899	0.686	1.5	0.614	-0.83	0.958	1.37	-1.62 (inactive)	0.803	-1.67 (inactive)	-0.147 (inactive)	-0.467 (inactive)	-0.553 (inactive)	2.53	1.91	2.42	1.98	1.58
COc1ccc(CCNC(=O)[C@@H]2c3ccccc3C(=O)N(CC34CC5CC(CC(C5)C3)C4)[C@H]2c2ccc(CO)cc2)cc1	1.3	1.15	0.548	0.61	1.07	1.47	0.125	0.867	0.965	1.36 (inactive)	0.788	-3.34 (inactive)	-2.65 (inactive)	0.441 (inactive)	-0.887 (inactive)	0.4	-0.0006	0.713	0.801	1.4
COc1ccc(CCNC(=O)[C@@]2(Sc3ccc(C)cc3)CC(=O)N(Cc3cc(C(F)(F)F)cc(C(F)(F)F)c3)[C@@H]2c2ccc(CO)cc2)cc1	-0.588	-1.49	-0.545	-1.07	-1.83	-2.57	-0.138	-1.25	0.0191	-0.877 (inactive)	-0.668	0.305 (inactive)	0.731 (inactive)	0.495 (inactive)	0.84 (inactive)	-0.959	-0.127	-1.43	-1.53	-2.14
